The text below walks through data of PubChem BioAssay (EPA / NIEHS).

One may read the AC50 as the concentration at which the activity in the assay is half-maximal.

Read-out in assay [1]: Macrophage colony-stimulating factor (MCSF), CSF1 (gene 1435)
Briefly: BSK_hDFCGF_MCSF: BioMAP Diversity Plus: hDFCGF Assay for Macrophage colony-stimulating factor (MCSF) Biomarker Activity (AID 2283060). The following applies: primary human foreskin fibroblasts; actives raise or lower the signal. Summed up: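 ELISA read-out of M-CSF in human dermal foreskin fibroblast cultures, 24 h after chemical dosing; gain or loss of signal fitted bidirectionally relative to DMSO baseline.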

Assay [2] is described as follows: BSK_hDFCGF_SRB: Viability Assessment in the BioMAP Diversity Plus: hDFCGF Assay (AID 2283061).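 Note: cells exposed to compound for 24 h before the read.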 The following applies: primary human foreskin fibroblasts. Summed up: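 Primary human foreskin fibroblasts; 24 h post-dose; fixed 10% TCA, stained 0.1% SRB, A560 read; total protein as overt cytotoxicity measure; curves fit bidirectionally vs DMSO control.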
Read-out in assay [3]: TIMP metallopeptidase inhibitor 1 (TIMP1), TIMP1 (gene 7076)
Briefly: BSK_hDFCGF_TIMP1: BioMAP Diversity Plus: hDFCGF Assay for TIMP metallopeptidase inhibitor 1 (TIMP1) Biomarker Activity (AID 2283062). To be noted: primary human foreskin fibroblasts; actives raise or lower the signal. The method, boiled down: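 ELISA readout of TIMP-1 from human dermal foreskin fibroblast cultures 24 h post-dosing. Curves were fitted in both directions against DMSO baseline, with SRB total-protein staining in parallel cultures as a cytotoxicity check.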

Read-out in assay [4]: Monokine induced gamma interferon (MIG), CXCL9 (gene 4283)
Briefly: BSK_hDFCGF_MIG: BioMAP Diversity Plus: hDFCGF Assay for Monokine induced gamma interferon (MIG) Biomarker Activity (AID 2283063). The following applies: primary human foreskin fibroblasts; actives raise or lower the signal. The method, boiled down: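 Fibroblasts (human foreskin, primary) dosed, 24 h, MIG by ELISA; fit bidirectional vs DMSO.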

Read-out in assay [5]: Matrix Metallopeptidase 1 (MMP1), MMP1 (gene 4312)
Briefly: BSK_hDFCGF_MMP1: BioMAP Diversity Plus: hDFCGF Assay for Matrix Metallopeptidase 1 (MMP1) Biomarker Activity (AID 2283064). To be noted: primary human foreskin fibroblasts; actives raise or lower the signal. Summed up: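 Primary human foreskin fibroblasts exposed to chemicals for 24 h; MMP1 measured by ELISA. Cytotoxicity tracked by SRB staining in parallel cultures; bidirectional fit relative to DMSO.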

Read-out in assay [6]: Vascular cell adhesion molecule 1 (VCAM1), VCAM1 (gene 7412)
Briefly: BSK_hDFCGF_VCAM1: BioMAP Diversity Plus: hDFCGF Assay for Vascular cell adhesion molecule 1 (VCAM1) Biomarker Activity (AID 2283065).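 For AC50: VCAM-1 protein level quantified by ELISA after 24 h chemical exposure.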 To be noted: primary human foreskin fibroblasts; actives raise or lower the signal. Summed up: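 ELISA read-out of VCAM-1 on human skin fibroblasts, 24 h post-dose; gain or loss of signal fitted bidirectionally against DMSO baseline.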

Read-out in assay [7]: Plasminogen activator inhibitor-1 (PAI1), SERPINE1 (gene 5054)
Briefly: BSK_hDFCGF_PAI1: BioMAP Diversity Plus: hDFCGF Assay for Plasminogen activator inhibitor-1 (PAI1) Biomarker Activity (AID 2283066). The following applies: primary human foreskin fibroblasts; actives raise or lower the signal. Summed up: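 Human foreskin fibroblasts in the hDFCGF system were dosed with compound for 24 h; PAI-1 was quantified by ELISA. Bidirectional curve fitting used DMSO as negative control and baseline.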

Read-out in assay [8]: Intercellular Adhesion Molecule 1 (ICAM1), ICAM1 (gene 3383)
Briefly: BSK_KF3CT_ICAM1: BioMAP Diversity Plus: KF3CT Assay for Intercellular Adhesion Molecule 1 (ICAM1) Biomarker Activity (AID 2283067). To be noted: primary human keratinocytes with fibroblasts; actives raise or lower the signal. Summed up:
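ELISA readout of ICAM-1; KF3CT human skin co-culture (keratinocytes + foreskin fibroblasts), 24 h post-dose; gain/loss fit vs DMSO baseline.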

Read-out in assay [9]: Interferon-gamma inducible Protein 10 (IP10), CXCL10 (gene 3627)
Briefly: BSK_KF3CT_IP10: BioMAP Diversity Plus: KF3CT Assay for Interferon-gamma inducible Protein 10 (IP10) Biomarker Activity (AID 2283068). To be noted: primary human keratinocytes with fibroblasts; actives raise or lower the signal. The method, boiled down:
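Signal is secreted/surface IP-10 by ELISA in a human primary skin co-culture of keratinocytes and foreskin fibroblasts, taken 24 h post-dosing; DMSO served as negative control.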

Assay [10] is described as follows: BSK_KF3CT_SRB: Viability Assessment in the BioMAP Diversity Plus: KF3CT Assay (AID 2283069).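 Note: total protein by sulforhodamine B staining as a cytotoxicity measure; read 24 h after compound addition.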 The following applies: primary human keratinocytes with fibroblasts. Summed up:
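Human keratinocyte and foreskin fibroblast co-culture exposed to chemical for 24 h. Total protein measured in parallel cultures by 0.1% sulforhodamine B staining after 10% TCA fixation, read at 560 nm; bidirectional fit relative to DMSO.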

Several values for one entry are separate records, joined by “and”; a condition that tells them apart may be missing. Equal entries are not always repeated. Activity calls are given as the source filed them. Rule for the calls: active = hit-call score of the fitted dose curve at least 0.9, where 1 is the maximum; inactive = score below 0.9.

`CCN(CC)c1ccc2c(c1)Oc1cc(N(CC)CC)ccc1C21OC(=O)c2ccccc21`: the result in [1], in [2], in [3], in assay [4], in [5] and in [6] was inactive. The outcome in assay [7], in [8], in assay [9] and in [10] was inactive.
With `O=C1c2c(O)ccc(Nc3ccc(CCO)cc3)c2C(=O)c2c([N+](=O)[O-])ccc(O)c21`, the AC50 is 8.52 µM (active) in [1]; 20 µM (active) in assay [2]; 20 µM (active) in assay [3]; 29.5 µM (active) in [4]; 9.03 µM (active) in assay [6]; 15.2 µM (active) in [8]. Besides, in assay [9], the AC50 is 27 µM (active). Also, the result in assay [5], in [7] and in assay [10] was inactive.
Consider `O=C(Cl)C(F)(F)C(F)(F)C(F)(F)C(F)(F)C(F)(F)C(F)(F)F`, for which the result in assay [1], in assay [2], in assay [3], in assay [4], in [5] and in assay [6] was inactive. In addition, the result in assay [7], in assay [8], in assay [9] and in assay [10] was inactive.
As for `NCC(F)(F)C(F)(F)C(F)(F)C(F)(F)C(F)(F)C(F)(F)C(F)(F)C(F)(F)F`, the result in [1], in assay [2], in assay [3], in [4], in assay [5] and in assay [6] was inactive. Moreover, the result in assay [7], in assay [8], in [9] and in [10] was inactive.
Turning to `CCOC(=O)CC(=O)C(F)(F)C(F)(F)F`, the outcome in [1], in [2], in assay [3], in assay [4], in assay [5] and in assay [6] was inactive. Also, the outcome in assay [7], in assay [8], in assay [9] and in [10] was inactive.
For the compound `NC(=O)C(F)(F)C(F)(F)C(F)(F)C(F)(F)C(F)(F)C(F)(F)C(F)(F)F`, the result in [1], in assay [2], in [3], in [4], in assay [5] and in assay [6] was inactive. Also, the result in assay [7], in [8], in assay [9] and in assay [10] was inactive.
On to `OCCCCC(F)(F)C(F)(F)C(F)(F)C(F)(F)F`, for which the outcome in [1], in assay [2], in assay [3], in assay [4], in [5] and in assay [6] was inactive. The result in assay [7], in [8], in assay [9] and in assay [10] was inactive.
As to `O=C(O)C(F)(F)C(F)(F)C(F)(F)OC(F)(C(F)(F)F)C(F)(F)F`, the outcome in assay [1], in assay [2], in [3], in [4], in assay [5] and in [6] was inactive. Moreover, the outcome in assay [7], in assay [8], in assay [9] and in assay [10] was inactive.
As to `CCN(CC)c1ccc(C=O)c(O)c1`, the outcome in assay [1], in assay [2], in [3], in assay [4], in assay [5] and in assay [6] was inactive. In addition, the outcome in assay [7], in [8], in assay [9] and in assay [10] was inactive.
For the compound `O=S(=O)(OCC(F)(F)F)C(F)(F)C(F)(F)C(F)(F)C(F)(F)F`, the outcome in assay [1], in assay [2], in assay [3], in [4], in assay [5] and in assay [6] was inactive. For the same compound, the result in [7], in assay [8], in assay [9] and in assay [10] was inactive.
With `O=C(O)C(F)(F)C(F)(F)C(F)(F)C(=O)O`, the outcome in assay [1], in [3], in assay [4], in [5], in assay [6] and in assay [7] was inactive. The result in assay [8], in assay [9] and in assay [10] was inactive. Besides, in assay [2], the concentration at half-maximal activity (AC50) was 1.81 µM (active) and 19.7 µM (active).
Consider `CO[Si](C)(CCC(F)(F)C(F)(F)C(F)(F)C(F)(F)C(F)(F)C(F)(F)F)OC`, for which the result in assay [1], in assay [2], in assay [3], in assay [4], in assay [5] and in assay [6] was inactive. For the same compound, the result in assay [7], in assay [8], in assay [9] and in assay [10] was inactive.
Consider `CCN(CC)c1ccc(N=Nc2ccccc2)cc1`, for which the outcome in assay [1], in assay [2], in assay [3], in assay [4], in [7] and in assay [8] was inactive. The result in assay [9] and in assay [10] was inactive. Further, the AC50 in assay [6] is 20 µM (active).
In the case of `CC(C)(C)c1cc(CCC(=O)NCCCCCCNC(=O)CCc2cc(C(C)(C)C)c(O)c(C(C)(C)C)c2)cc(C(C)(C)C)c1O`, the result in assay [1], in assay [2], in assay [3], in assay [4], in assay [5] and in [6] was inactive. For the same compound, the result in assay [7], in [8], in assay [9] and in assay [10] was inactive.
Take `Brc1nc2ccccc2s1`: the result in assay [1], in assay [2], in assay [3], in assay [4], in assay [5] and in assay [6] was inactive. Further, the result in [7], in assay [8], in assay [9] and in assay [10] was inactive.
Turning to `OC(O)C(F)(F)C(F)(F)F`, the outcome in [1], in assay [2], in assay [3], in assay [4], in assay [5] and in assay [6] was inactive. For the same compound, the result in assay [7], in [8], in [9] and in [10] was inactive.
On to `CCN(CC)c1ccc(C=O)cc1`, for which the outcome in assay [1], in assay [2], in assay [3], in assay [4], in assay [5] and in assay [6] was inactive. Also, the outcome in assay [7], in [8], in [9] and in assay [10] was inactive.
